# In ChEMBL document CHEMBL1157539, “Thousands of chemical starting points for antimalarial lead identification” (Nature, 2010):
# Tested on: Plasmodium falciparum
# Test: GSK_TCMDC: Inhibition of Plasmodium falciparum 3D7 in whole red blood cells, using parasite LDH activity as an index of growth. Test compounds present at 2uM
# Format: functional
row,SMILES,Inhibition [%]
1,O=C(O)C(F)(F)F.c1ccc(CN2CCC(NCc3ccccc3-c3ccc(CNCc4ccc5c(c4)OCO5)cc3)CC2)cc1,100
2,COc1ccc(CCCc2nc(N)nc(N)c2-c2ccc(Cl)cc2)cc1,94
3,Cc1ccc(Cc2c[nH]c(NCCSCc3ccc(CN(C)C)s3)nc2=O)cn1,95
4,CCCCOc1cc2c(cc1OCC)C(C=Cc1ccc(Cl)cc1Cl)=NCC2.Cl,97
5,Cl.NC(=O)c1cccc(Nc2nccc(Nc3ccc(Oc4cccc5ccccc45)cc3)n2)c1,94
6,O=C(Cc1cccc(Cl)c1)Nc1cccc(-c2c[nH]c3nc(Nc4cccc(O)c4)ncc23)c1.O=C(O)C(F)(F)F,100
7,COc1ccc(-c2ccc(CNCc3ccccc3)cc2)cc1S(=O)(=O)NCCN1CCCC1.O=C(O)C(F)(F)F,100
8,CC(CN1CCN(C)CC1)C(=O)Nc1cccc(-c2ccc(-c3nc4ccccc4[nH]3)cc2)c1 (stereo not drawn),95
9,CC(=O)Nc1nc(C(=O)Nc2cccc(-c3ccc(-c4nc5cccc(C)c5[nH]4)cc3)c2)cs1,100
10,CCCC(C)Nc1nc(C)cc(N[C@@H](Cc2ccccc2)C(=O)NCCOc2ccccc2)n1.O=C(O)C(F)(F)F (stereo partly drawn),100
11,Cc1cc(Cl)c(S(=O)(=O)N(C)c2ccccc2)cc1OCC(=O)NC1CCCCC1,99
12,O=C(C1CC1c1ccccc1)N(Cc1ccc(-c2ccc(CNCCc3ccccc3)cc2)cc1)C1CCNCC1.O=C(O)C(F)(F)F (stereo not drawn),96
13,Brc1cc2c(cc1C=NNc1nc(=Nc3ccccc3)[nH]c(=Nc3ccccc3)[nH]1)OCO2,100
